Laboratory results as given in PubChem BioAssay (Tox21).
Results filed as inconclusive are left out. Calls of active or inactive are those of the source. Unless noted, the call rests on the fitted dose curve; in most records, active means well fitted curve in the direction sought with a large enough effect in the repeat runs; inconclusive means weak or mixed curves; inactive means no such curve, though single readings can be large; an effect the other way counts as inactive or inconclusive.

Columns and labels:
[1] = qHTS assay for small molecules that induce genotoxicity in human embryonic kidney cells expressing luciferase-tagged ATAD5 (AID 651632); settings: HEK293T ATAD5-luciferase induction, 16 h; series mostly up to 83.3 µM; further: nearly all actives have a fitted effect of over 15% in size
In short: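 ATAD5-luc HEK293T, 2,000 cells/well; cpd or DMSO pin-transferred; 16 hr, 37C/5% CO2; Amplite 30 min RT; luminescence.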

[2] = qHTS assay for small molecule agonists of the p53 signaling pathway - cell viability (AID 651633; calls by dose curve;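 further: p53RE-bla HCT reporter cells with a stable beta-lactamase p53 reporter; nearly all actives have a fitted effect of over 30% in size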); settings: p53RE-bla HCT-116 viability, ATP luminescence, 16 h; series mostly up to 83.3 µM
In short: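 p53RE-bla cells, seeded at 4,000 per well and rested 5 h at 37 C/5% CO2, received compounds in DMSO for 16 h at 37 C. CellTiter-Glo was then added, and luminescence was read after 30 min at room temperature to gauge cytotoxicity.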

[3] = qHTS assay for small molecules that induce genotoxicity in human embryonic kidney cells expressing luciferase-tagged ATAD5 - cell viability (AID 651634; calls by dose curve; further: nearly all actives have a fitted effect of over 25% in size); settings: HEK293T ATAD5-luc cells viability, CellTiter-Fluor, 15.5 h; series mostly up to 83.3 µM
In short: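 Fluorescence from CellTiter-Fluor, reporting protease activity within live cells, served as the viability read-out. HEK293T cells carrying luciferase-tagged ATAD5 had been treated with compound for 15.5 hr at 37C.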

[4] = qHTS assay for small molecule disruptors of the mitochondrial membrane potential - cell viability (AID 720634; calls by dose curve;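 further: human HepG2 liver cancer cells; nearly all actives have a fitted effect of over 20% in size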); settings: HepG2 viability, ATP luminescence (CellTiter-Glo), 1 h; series mostly up to 83.2 µM
In short: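 Cells: HepG2, 2,000/well, attached overnight. Compound 1 hr, 37 C/5% CO2. +m-MPI dye, +CellTiter-Glo 30 min RT. Readout: luminescence (ATP).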

[5] = qHTS assay to test for compound auto fluorescence at 535 nm (green) in HepG2 cells (AID 720675); settings: green autofluorescence 485/535 nm, 1 h; series mostly up to 46 µM
[6] = qHTS assay to test for compound auto fluorescence at 460 nm (blue) in HEK293 cells (AID 720678); settings: blue autofluorescence 405/460 nm; series mostly up to 46 µM
In short: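 After cell attachment (4-5 hr, 37C), compounds were pinned onto HEK293 monolayers in 10% dialyzed FBS medium. The blue channel (405/460 nm) was read following overnight culture. Equivalency was calculated against triamterene.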

[7] = qHTS assay to test for compound auto fluorescence at 590 nm (red) in HEK293 cells (AID 720679); settings: red autofluorescence 540/590 nm; series mostly up to 46 µM
In short: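 Plates of HEK293 cells (10% dialyzed FBS) are treated with 23 nL compound or DMSO vehicle after a 4-5 hr attachment period, incubated overnight at 37C, and read for red fluorescence at 540/590nm.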

[8] = qHTS assay to test for compound auto fluorescence at 535 nm (green) in HEK293 cells (AID 720680); settings: green autofluorescence 485/535 nm; series mostly up to 46 µM
[9] = qHTS assay to test for compound auto fluorescence at 460 nm (blue) in HEK293 cell free culture (AID 720681); settings: cell-free medium, autofluorescence 405/460 nm (blue); series mostly up to 46 µM
In short: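 Test compounds were pinned into cell-free culture medium (DMEM with 10% FBS) and fluorescence was read directly at Ex/Em 405/460 nm. Signals were expressed as fluorescence equivalents of triamterene, with DMSO vehicle as control.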

[10] = qHTS assay to test for compound auto fluorescence at 535 nm (green) in HEK293 cell free culture (AID 720682); settings: cell-free medium, green autofluorescence 485/535 nm; series mostly up to 46 µM
In short: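 Intrinsic compound fluorescence is measured in culture medium containing 10% FBS, with excitation at 485 nm and detection at 535 nm, referenced to fluorescein.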

[11] = qHTS assay to test for compound auto fluorescence at 590 nm (red) in HEK293 cell free culture (AID 720683); settings: cell-free medium autofluorescence, Ex540/Em590 red; series mostly up to 46 µM
In short: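 Tox21 10K library compounds were pinned into cell-free DMEM with 10% FBS and fluorescence was read at excitation 540 nm. Activity is expressed as Rose Bengal sodium equivalency.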

[12] = qHTS assay to test for compound auto fluorescence at 590 nm (red) in HepG2 cell free culture (AID 720684); settings: cell-free medium autofluorescence, red 540/590 nm; series mostly up to 46 µM
In short: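 Measured in medium alone (MEM containing 10% FBS) following pintool addition of compound; emission at 590 nm with 540 nm excitation, referenced to Rose Bengal sodium.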

[13] = qHTS assay to test for compound auto fluorescence at 460 nm (blue) in HepG2 cell free culture (AID 720685); settings: Cell-free culture medium, blue autofluorescence 405/460 nm; series mostly up to 46 µM
In short: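 Compound (23 nL) or DMSO pinned into cell-free MEM with 10% FBS; blue fluorescence read at 405/460 nm excitation/emission, expressed as auto-fluorescence equivalency to triamterene.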

[14] = qHTS assay to test for compound auto fluorescence at 535 nm (green) in HepG2 cell free culture (AID 720686); settings: Cell-free medium, green autofluorescence 485/535 nm; series mostly up to 46 µM
[15] = qHTS assay to test for compound auto fluorescence at 460 nm (blue) in HepG2 cells (AID 720687); settings: autofluorescence 405/460 nm, 1 h; series mostly up to 46 µM
In short: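 Cells (2,000/well in MEM with 10% FBS) attached overnight at 37 C, then were exposed to compound or DMSO for 1 hr at 37 C, 5% CO2. Fluorescence read at Ex/Em 405/460 nm, expressed as triamterene-equivalent signal.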

[16] = molecular target: Glucocorticoid receptor (Homo sapiens) (UniProt P04150); assay: qHTS assay to identify small molecule agonists of the glucocorticoid receptor (GR) signaling pathway (AID 720691; active means well fitted activation curve with a large enough effect in the signal ratio in the repeat runs, not every such curve was filed as active; the % refers to the signal ratio); settings: GR-bla HeLa, beta-lactamase reporter ratio, 18 h; series mostly up to 62.4 µM
Chain of Glucocorticoid receptor (Homo sapiens) (P04150 whole entry, looked up): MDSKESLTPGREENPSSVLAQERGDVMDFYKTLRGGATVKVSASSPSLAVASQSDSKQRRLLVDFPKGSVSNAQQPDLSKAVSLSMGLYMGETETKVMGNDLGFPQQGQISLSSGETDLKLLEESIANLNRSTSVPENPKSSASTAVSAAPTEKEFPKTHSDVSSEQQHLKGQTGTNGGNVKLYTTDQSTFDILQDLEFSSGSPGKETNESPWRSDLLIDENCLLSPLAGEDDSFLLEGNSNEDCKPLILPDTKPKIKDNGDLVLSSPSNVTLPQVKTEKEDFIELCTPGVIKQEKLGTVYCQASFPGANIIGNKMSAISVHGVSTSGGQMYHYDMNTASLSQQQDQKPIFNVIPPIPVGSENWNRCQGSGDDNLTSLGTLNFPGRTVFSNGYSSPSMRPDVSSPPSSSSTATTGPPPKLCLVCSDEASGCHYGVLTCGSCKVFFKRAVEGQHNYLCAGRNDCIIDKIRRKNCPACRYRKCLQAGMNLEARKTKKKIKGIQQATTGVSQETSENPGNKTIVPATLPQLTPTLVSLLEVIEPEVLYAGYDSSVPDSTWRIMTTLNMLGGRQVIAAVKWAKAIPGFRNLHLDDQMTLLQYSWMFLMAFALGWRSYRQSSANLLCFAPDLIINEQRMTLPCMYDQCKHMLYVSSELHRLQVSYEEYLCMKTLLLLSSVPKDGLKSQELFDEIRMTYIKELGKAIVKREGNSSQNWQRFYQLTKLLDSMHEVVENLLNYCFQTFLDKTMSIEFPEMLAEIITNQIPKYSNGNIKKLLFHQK
In short: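 Fluorescence intensity from LiveBLAzer B/G FRET substrate (2 h, room temperature) reports beta-lactamase expression driven by the glucocorticoid response element in GR-bla HeLa cells after 18 h compound exposure at 37 C.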

[17] = molecular target: Glucocorticoid receptor (Homo sapiens) (UniProt P04150); assay: qHTS assay to identify small molecule antagonists of the glucocorticoid receptor (GR) signaling pathway (AID 720692; active means well fitted inhibition curve with a large enough effect in the signal ratio in the repeat runs, not every such curve was filed as active; the % refers to the signal ratio); settings: GR-bla HeLa, beta-lactamase FRET ratio, dexamethasone-stimulated, 18 h; series mostly up to 58.5 µM
In short: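 HeLa GR-bla cells; cmpd + dex 5 nM final, 18 h 37 C; LiveBLAzer B/G FRET substrate 2 h RT; fluorescence intensity read. Antagonist mode, qHTS.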

[18] = qHTS assay to test for compound auto fluorescence at 590 nm (red) in HepG2 cells (AID 720674); settings: HepG2 autofluorescence, red 540/590 nm, 1 h; series mostly up to 46 µM
In short: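 Rose Bengal sodium served as the red fluorophore standard. HepG2 monolayers (overnight attachment, MEM with 10% FBS) were exposed to test compounds for 1 hr at 37 C and read at Ex 540/Em 590 nm.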

[19] = qHTS assay for small molecule disruptors of the mitochondrial membrane potential (AID 720635); settings: HepG2 mitochondrial membrane potential, Mito-MPS dye ratio; series mostly up to 83.2 µM
In short: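 HepG2 cells (2,000/well) attached overnight at 37C, then took compound for 1 hr at 37C, 5% CO2. Mito-MPS dye was added for 30 min; fluorescence was read at 490/535 nm (monomers) and 540/590 nm (aggregates).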

Measured: Potency

CC/C=C\CC/C=C/CO
not listed: [18] | [19]
inactive: all other assays above

C=C(C)CS(=O)(=O)O
not listed: [19]
inactive: all other assays above

CS(=O)(=O)O
not listed: [13] | [19]
inactive: all other assays above

CCc1ccc(O)c(OC)c1
not listed: [19]
inactive: all other assays above

CCO/C([O-])=N/c1c[n+](N2CCOCC2)no1
not listed: [13] | [19]
inactive: all other assays above

CCOc1ccc(C(=O)OCCN(CC)CC)cc1
not listed: [16] | [17] | [19]
inactive: all other assays above

CCCCNC(=O)NCCCC
not listed: [13] | [19]
inactive: all other assays above

Cc1[nH]c(=O)c(C#N)cc1-c1ccc2nccn2c1
not listed: [19]
inactive: all other assays above

Nc1nc2c(ncn2COC(CO)CO)c(=O)[nH]1
not listed: [4] | [17] | [19]
inactive: all other assays above

CC(=O)OCC(=O)[C@@]1(O)CC[C@H]2[C@@H]3CCC4=CC(=O)CC[C@]4(C)[C@H]3C(=O)C[C@@]21C
not listed: [16] | [17] | [19]
inactive: all other assays above

CCCCC(CC)COC(=O)c1ccccc1O (centres undefined)
not listed: [19]
inactive: all other assays above

CC(C)NC(=O)NC(C)C
not listed: [17] | [19]
inactive: all other assays above

N#Cc1ccc(C2CCCc3cncn32)cc1 (centres undefined)
not listed: [9] | [19]
inactive: all other assays above

O=C(O)CN(CCOCCOCCN(CC(=O)O)CC(=O)O)CC(=O)O
not listed: [19]
inactive: all other assays above

FC1(F)C(F)(F)C(F)(F)C2(F)C(F)(F)C(F)(F)C(F)(F)C(F)(F)C2(F)C1(F)F (centres undefined)
not listed: [3] | [17]
inactive: all other assays above

Nc1ccc(S(=O)(=O)Nc2ccnn2-c2ccccc2)cc1
not listed: [13] | [19]
inactive: all other assays above
